Laboratory results: PubChem BioAssay (EPA / NIEHS)
“And” between values parts separate entries of the source, which are not always exact repeats. Identical values can stand only once. Results filed as inconclusive are left out. The source made the active and inactive calls. The calls were made as follows, unless noted: active = hit-call score of the fitted dose curve at least 0.9, where 1 is the maximum; inactive = score below 0.9.

How the values were obtained:
[1] = target: Nuclear respiratory factor 1 (Homo sapiens) (UniProt Q16656); experiment: ATG_NRF1_CIS: Attagene CIS-FACTORIAL HepG2 Assay for human Nuclear Respiratory Factor 1 (NRF1) Orphan Gene (AID 2282987); settings: HepG2 NRF1 cis-element reporter, Attagene multiplex; actives raise or lower the signal
Sequence of Nuclear respiratory factor 1 (Homo sapiens) (Q16656 whole entry, looked up): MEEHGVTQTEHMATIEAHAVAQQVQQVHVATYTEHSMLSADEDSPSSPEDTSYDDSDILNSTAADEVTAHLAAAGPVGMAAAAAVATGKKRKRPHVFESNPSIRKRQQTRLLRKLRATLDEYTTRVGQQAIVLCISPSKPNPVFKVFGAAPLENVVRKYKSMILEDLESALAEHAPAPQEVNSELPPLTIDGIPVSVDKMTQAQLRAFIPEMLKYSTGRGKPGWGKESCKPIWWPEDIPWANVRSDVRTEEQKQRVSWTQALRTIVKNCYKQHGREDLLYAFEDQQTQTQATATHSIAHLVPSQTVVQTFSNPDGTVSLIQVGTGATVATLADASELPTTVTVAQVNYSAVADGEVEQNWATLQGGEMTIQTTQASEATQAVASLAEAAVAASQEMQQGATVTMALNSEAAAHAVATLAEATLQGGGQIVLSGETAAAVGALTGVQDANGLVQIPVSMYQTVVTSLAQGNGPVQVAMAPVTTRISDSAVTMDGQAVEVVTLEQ
Summary of the method: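 HepG2 cells transiently transfected with multiple reporter transcription units under cis-regulatory promoter control, so endogenous transcription-factor activity is read. After 24 h compound exposure, reporter mRNA quantified by RT-PCR, fluorescent labelling, HpaI digestion and capillary electrophoresis; bidirectional fitting versus DMSO.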

[2] = ATG_NFI_CIS: Attagene CIS-FACTORIAL HepG2 Assay for human Nuclear Factor I (NFI) (AID 2282989); settings: HepG2 cis-regulatory reporter, NFI response element transcription; actives raise or lower the signal
Summary of the method: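 HepG2 cells transiently transfected with cis-element-driven multiplexed reporter transcription units, dosed for 24 h. Reporter mRNA quantified by RT-PCR, fluorescent labelling, HpaI digestion and capillary electrophoresis; bidirectional fit versus DMSO baseline.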

[3] = target: Myc proto-oncogene protein (Homo sapiens) (UniProt P01106); experiment: ATG_Myc_CIS: Attagene CIS-FACTORIAL HepG2 Assay for human Myelocytomatosis (Myc) Proto-Oncogene Transcription Factor (AID 2282990); settings: HepG2, Attagene cis-reporter transcription factor activity; actives raise or lower the signal
Sequence of Myc proto-oncogene protein (Homo sapiens) (P01106 whole entry, looked up, the tested form may be a part): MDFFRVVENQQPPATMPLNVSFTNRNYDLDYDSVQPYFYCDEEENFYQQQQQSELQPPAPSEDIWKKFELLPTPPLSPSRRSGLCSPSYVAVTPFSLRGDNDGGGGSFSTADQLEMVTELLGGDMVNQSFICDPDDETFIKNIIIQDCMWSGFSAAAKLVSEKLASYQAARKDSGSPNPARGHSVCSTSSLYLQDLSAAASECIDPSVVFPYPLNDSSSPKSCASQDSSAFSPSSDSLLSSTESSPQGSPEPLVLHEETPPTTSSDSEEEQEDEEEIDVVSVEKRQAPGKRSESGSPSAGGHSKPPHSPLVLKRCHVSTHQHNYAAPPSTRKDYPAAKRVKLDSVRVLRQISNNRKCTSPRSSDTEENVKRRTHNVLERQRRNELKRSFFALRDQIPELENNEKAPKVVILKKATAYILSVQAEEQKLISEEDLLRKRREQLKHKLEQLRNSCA
Summary of the method: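 Fluorescence intensity of reporter-specific cDNA fragments, separated by capillary electrophoresis, gives the signal. Transfected HepG2 cells carrying cis-promoter reporter constructs are incubated with compound for 24 h; DMSO serves as baseline.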

[4] = ATG_NF_kB_CIS: Attagene CIS-FACTORIAL HepG2 Assay for human Nuclear Factor Kappa B (NF-kB) (AID 2282991); settings: HepG2 Attagene cis-factorial NF-kB reporter mRNA; actives raise or lower the signal
Summary of the method: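 HepG2 cells transiently transfected with multiplexed cis-element reporter units measuring endogenous transcription factor activity; reporter mRNA read 24 h after dosing by RT-PCR, fluorescent labelling, HpaI digestion and capillary electrophoresis. Bidirectional fit against DMSO baseline.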

[5] = ATG_NRF2_ARE_CIS: Attagene CIS-FACTORIAL HepG2 Assay for human Nuclear Factor Erythroid 2 Related Factor 2 (NFR2) response to Antioxidant Response Elements (ARE) (AID 2282992); settings: HepG2 Attagene ARE/NRF2 reporter, transcription factor activity; actives raise or lower the signal;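 as to AC50: reporter mRNA level measured by RT-PCR and capillary electrophoresis fluorescence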
Summary of the method: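 Cis-factorial assay: transfected HepG2 reporter library, 24 h dosing, mRNA readout via RT-PCR/CE; DMSO-referenced bidirectional analysis.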

[6] = ATG_Oct_MLP_CIS: Attagene CIS-FACTORIAL HepG2 Assay for human Octamer-Binding Transcription Factor (Oct) (AID 2282993); settings: HepG2 Attagene cis-factorial Oct reporter, mRNA; actives raise or lower the signal
Summary of the method: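 HepG2 cells transiently transfected with cis-promoter-driven multiplexed reporter transcription units, dosed for 24 h. Reporter mRNA quantified by RT-PCR, fluorescent labelling, HpaI digestion and capillary electrophoresis; bidirectional fits versus DMSO baseline.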

[7] = target: Cellular tumor antigen p53 (Homo sapiens) (UniProt P04637); experiment: ATG_p53_CIS: Attagene CIS-FACTORIAL HepG2 Assay for human p53 Transcription Factor (AID 2282994); settings: HepG2 p53 cis-element reporter, Attagene mRNA; actives raise or lower the signal
Sequence of Cellular tumor antigen p53 (Homo sapiens) (P04637 whole entry, looked up): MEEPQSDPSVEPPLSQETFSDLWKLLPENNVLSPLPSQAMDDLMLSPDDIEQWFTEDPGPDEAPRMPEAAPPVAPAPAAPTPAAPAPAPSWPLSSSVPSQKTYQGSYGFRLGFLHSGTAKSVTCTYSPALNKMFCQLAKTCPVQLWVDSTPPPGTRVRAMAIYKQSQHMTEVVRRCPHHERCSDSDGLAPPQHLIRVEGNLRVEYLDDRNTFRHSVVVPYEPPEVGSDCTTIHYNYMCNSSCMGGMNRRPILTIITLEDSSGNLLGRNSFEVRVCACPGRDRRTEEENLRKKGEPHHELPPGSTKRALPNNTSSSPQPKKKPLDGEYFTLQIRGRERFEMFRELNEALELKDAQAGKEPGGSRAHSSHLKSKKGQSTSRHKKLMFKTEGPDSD
Summary of the method: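 Using HepG2 hepatoma cells carrying cis-acting multiplexed reporters, mRNA induction is detected after a 24 h exposure. Gain- and loss-of-signal responses are fitted relative to DMSO-treated cells.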

[8] = BSK_3C_TissueFactor: BioMAP Diversity Plus: 3C Assay for Tissue Factor Biomarker Activity (AID 2282997); settings: BioMAP 3C HUVEC, tissue factor biomarker readout; actives raise or lower the signal
Summary of the method: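 Values derive from bidirectional curve fitting against DMSO of Tissue Factor ELISA signals, taken 24 h after dosing primary human umbilical vein endothelial cells.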

[9] = BSK_3C_uPAR: BioMAP Diversity Plus: 3C Assay for Urokinase-type plasminogen activator receptor (uPAR) Biomarker Activity (AID 2282998); settings: BioMAP 3C HUVEC, uPAR biomarker ELISA; actives raise or lower the signal
Summary of the method: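 Human umbilical vein endothelial primary cells were exposed to test chemical for 24 h. Cell-surface uPAR was then quantified by ELISA, and responses were fitted bidirectionally against DMSO as negative control and baseline.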

[10] = BSK_3C_VCAM1: BioMAP Diversity Plus: 3C Assay for Vascular cell adhesion molecule 1 (VCAM1) Biomarker Activity (AID 2282999); settings: BioMAP 3C HUVEC, VCAM1 ELISA, cytokine-stimulated; actives raise or lower the signal
Summary of the method: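 Human umbilical vein endothelial cells (3C system), biomarker read by ELISA 24 h after dosing; bidirectional fit against DMSO baseline. Cytotoxicity tracked by SRB total-protein staining in parallel cultures at biomarker time.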

[11] = BSK_4H_Eotaxin3: BioMAP Diversity Plus: 4H Assay for Eotaxin 3 Biomarker Activity (AID 2283000); settings: primary human endothelial cells (HUVEC); actives raise or lower the signal
Summary of the method: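 Endothelial primary cells (human umbilical vein) exposed to compound for 24 h. ELISA detection of Eotaxin-3.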

[12] = read-out: Intercellular Adhesion Molecule 1 (ICAM1), ICAM1 (gene 3383); experiment: BSK_3C_ICAM1: BioMAP Diversity Plus: 3C Assay for Intercellular Adhesion Molecule 1 (ICAM1) Biomarker Activity (AID 2283003); settings: primary human endothelial cells (HUVEC); actives raise or lower the signal
Summary of the method: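 ICAM-1 levels measured by ELISA after HUVEC cultures in the 3C system had been dosed for 24 h. Gain or loss of signal relative to DMSO was fitted in both directions.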

[13] = BSK_3C_Proliferation: Cell Proliferation Assessment in the BioMAP Diversity Plus: 3C Assay (AID 2283006); settings: primary human endothelial cells (HUVEC);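 as to AC50: potency may reflect either rise or fall in cell number versus DMSO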
Summary of the method: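 Read-out is total protein by SRB absorbance at 560 nm, taken as a proxy for relative cell number. Primary human umbilical vein endothelium cultured below confluence was dosed for 48 h, TCA-fixed and SRB-stained; curves were fitted bidirectionally versus DMSO.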

[14] = target: Peroxisome proliferator-activated receptor gamma (Homo sapiens) (UniProt P37231); experiment: ATG_PPARg_TRANS: Attagene TRANS-FACTORIAL HepG2 Assay for human Peroxisome Proliferator-activated Receptor-gamma (PPARg) (AID 2283007; active = hit-call score of the fitted dose curve at least 0.9, where 1 is the maximum)
Sequence of Peroxisome proliferator-activated receptor gamma (Homo sapiens) (P37231 whole entry, looked up, the tested form may be a part): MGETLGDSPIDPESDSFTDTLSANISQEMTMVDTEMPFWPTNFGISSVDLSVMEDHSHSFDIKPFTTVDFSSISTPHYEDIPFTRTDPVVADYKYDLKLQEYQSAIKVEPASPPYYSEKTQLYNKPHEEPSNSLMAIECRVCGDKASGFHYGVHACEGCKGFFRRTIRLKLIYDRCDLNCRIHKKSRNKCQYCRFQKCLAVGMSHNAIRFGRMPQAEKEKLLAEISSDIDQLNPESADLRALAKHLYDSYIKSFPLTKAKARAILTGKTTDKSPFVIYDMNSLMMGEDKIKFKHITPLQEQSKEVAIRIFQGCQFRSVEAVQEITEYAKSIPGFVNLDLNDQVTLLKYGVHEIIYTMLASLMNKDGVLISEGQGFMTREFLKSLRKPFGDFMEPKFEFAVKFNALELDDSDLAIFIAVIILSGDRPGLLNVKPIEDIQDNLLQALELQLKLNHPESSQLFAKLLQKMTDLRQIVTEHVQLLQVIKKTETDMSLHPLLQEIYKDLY
Summary of the method: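 HepG2 cells transiently transfected with multiplexed GAL4-UAS reporter units and exogenous chimeric NR-Gal4 proteins; reporter mRNA quantified after 24 h compound exposure by RT-PCR, fluorescent labelling, HpaI digestion and capillary electrophoresis; gain-of-signal fitted versus DMSO baseline.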

[15] = target: Nuclear receptor subfamily 1 group I member 2 (Homo sapiens) (UniProt O75469); experiment: ATG_PXR_TRANS: Attagene TRANS-FACTORIAL HepG2 Assay for human Pregnane X Receptor (PXR) (AID 2283008; active = hit-call score of the fitted dose curve at least 0.9, where 1 is the maximum)
Sequence of Nuclear receptor subfamily 1 group I member 2 (Homo sapiens) (O75469 whole entry, looked up, the tested form may be a part): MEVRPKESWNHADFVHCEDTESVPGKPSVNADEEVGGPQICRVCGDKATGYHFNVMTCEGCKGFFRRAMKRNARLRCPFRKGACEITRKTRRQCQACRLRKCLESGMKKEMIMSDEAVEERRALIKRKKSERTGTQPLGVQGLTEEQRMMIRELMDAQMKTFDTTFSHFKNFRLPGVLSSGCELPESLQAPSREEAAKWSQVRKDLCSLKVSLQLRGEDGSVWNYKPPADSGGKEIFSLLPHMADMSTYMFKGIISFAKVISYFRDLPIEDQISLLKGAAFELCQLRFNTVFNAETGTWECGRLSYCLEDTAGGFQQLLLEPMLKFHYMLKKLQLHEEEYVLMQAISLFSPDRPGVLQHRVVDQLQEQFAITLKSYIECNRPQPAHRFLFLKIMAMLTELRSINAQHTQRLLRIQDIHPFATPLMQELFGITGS
Summary of the method: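 Fluorescence intensity of FAM-labelled, HpaI-digested reporter amplicons, separated by capillary electrophoresis, quantifies induction. HepG2 cells with PXR-Gal4 trans-reporter system were exposed 24 h; DMSO defines baseline.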

[16] = target: human Peroxisome Proliferator-activated Receptor alpha (PPARa), PPARA (gene 5465) (UniProt Q07869); experiment: ATG_PPARa_TRANS: Attagene TRANS-FACTORIAL HepG2 Assay for human Peroxisome Proliferator-activated Receptor alpha (PPARa) (AID 2283001; active = hit-call score of the fitted dose curve at least 0.9, where 1 is the maximum;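 as to AC50: potency for gain of reporter signal over DMSO so agonist or activator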)
Sequence of human Peroxisome Proliferator-activated Receptor alpha (PPARa), PPARA (gene 5465) (Q07869 whole entry, looked up, the tested form may be a part): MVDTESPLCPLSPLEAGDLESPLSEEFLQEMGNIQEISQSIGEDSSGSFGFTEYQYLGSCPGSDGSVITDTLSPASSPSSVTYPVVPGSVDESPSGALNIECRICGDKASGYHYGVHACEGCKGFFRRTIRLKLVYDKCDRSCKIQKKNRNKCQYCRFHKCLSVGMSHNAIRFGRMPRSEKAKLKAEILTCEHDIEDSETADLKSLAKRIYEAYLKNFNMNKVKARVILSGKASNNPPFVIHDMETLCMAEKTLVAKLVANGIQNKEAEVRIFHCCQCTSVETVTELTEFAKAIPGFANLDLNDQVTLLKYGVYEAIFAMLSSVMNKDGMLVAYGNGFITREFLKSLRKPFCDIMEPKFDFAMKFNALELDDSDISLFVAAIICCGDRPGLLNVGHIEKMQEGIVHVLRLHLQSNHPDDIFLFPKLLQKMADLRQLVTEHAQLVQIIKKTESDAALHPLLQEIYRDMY
Summary of the method: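 HepG2 cells transiently transfected with multiplexed GAL4-UAS reporters driven by exogenous chimeric NR-Gal4 proteins; reporter mRNA measured after 24 h dosing. Read-out by RT-PCR, 6-FAM labelling, HpaI digestion and capillary electrophoresis; gain of signal versus DMSO.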

[17] = target: human Peroxisome Proliferator-activated Receptor delta (PPARd), PPARD (gene 5467) (UniProt Q03181); experiment: ATG_PPARd_TRANS: Attagene TRANS-FACTORIAL HepG2 Assay for human Peroxisome Proliferator-activated Receptor delta (PPARd) (AID 2283002; active = hit-call score of the fitted dose curve at least 0.9, where 1 is the maximum)
Sequence of human Peroxisome Proliferator-activated Receptor delta (PPARd), PPARD (gene 5467) (Q03181 whole entry, looked up, the tested form may be a part): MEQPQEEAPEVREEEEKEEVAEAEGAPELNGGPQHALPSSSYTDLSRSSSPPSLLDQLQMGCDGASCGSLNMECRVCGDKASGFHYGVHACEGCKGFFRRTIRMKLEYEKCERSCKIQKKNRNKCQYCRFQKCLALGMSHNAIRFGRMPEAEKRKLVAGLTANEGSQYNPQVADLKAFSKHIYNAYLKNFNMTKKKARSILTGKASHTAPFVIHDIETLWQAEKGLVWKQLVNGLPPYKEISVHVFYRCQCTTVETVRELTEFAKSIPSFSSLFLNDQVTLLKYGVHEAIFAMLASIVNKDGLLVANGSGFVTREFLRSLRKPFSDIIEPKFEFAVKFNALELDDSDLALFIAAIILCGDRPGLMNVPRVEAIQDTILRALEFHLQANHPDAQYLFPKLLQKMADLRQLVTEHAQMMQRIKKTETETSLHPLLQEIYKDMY
Summary of the method: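 Fluorescence from capillary electrophoresis of labelled RT-PCR reporter fragments gives the signal; DMSO sets baseline. Cells: HepG2 transiently carrying GAL4-UAS reporter units plus chimeric nuclear receptor-Gal4 proteins, exposed to chemicals for 24 h.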

[18] = target: human Retinoic Acid Receptor beta (RARb), RARB (gene 5915) (UniProt P10826); experiment: ATG_RARb_TRANS: Attagene TRANS-FACTORIAL HepG2 Assay for human Retinoic Acid Receptor beta (AID 2283004; active = hit-call score of the fitted dose curve at least 0.9, where 1 is the maximum)
Sequence of human Retinoic Acid Receptor beta (RARb), RARB (gene 5915) (P10826 whole entry, looked up, the tested form may be a part): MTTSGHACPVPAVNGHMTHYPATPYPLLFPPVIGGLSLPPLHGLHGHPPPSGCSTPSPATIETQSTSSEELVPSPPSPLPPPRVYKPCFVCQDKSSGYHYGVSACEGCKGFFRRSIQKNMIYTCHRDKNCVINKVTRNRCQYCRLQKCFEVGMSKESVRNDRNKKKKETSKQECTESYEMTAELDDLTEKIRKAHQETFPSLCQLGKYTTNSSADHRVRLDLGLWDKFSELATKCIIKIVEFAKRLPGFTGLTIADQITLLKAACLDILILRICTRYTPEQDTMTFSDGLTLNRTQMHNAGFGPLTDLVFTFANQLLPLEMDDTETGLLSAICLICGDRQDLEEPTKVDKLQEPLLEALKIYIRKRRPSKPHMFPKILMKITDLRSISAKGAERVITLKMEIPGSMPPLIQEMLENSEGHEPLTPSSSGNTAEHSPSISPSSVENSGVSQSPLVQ
Summary of the method: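 HepG2, transient MRTU transfection, NR–Gal4 chimera, 24 h treatment; RT-PCR plus CE fluorescence detection of reporter mRNA; gain of signal vs DMSO.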

[19] = target: Retinoic acid receptor alpha (Homo sapiens) (UniProt P10276); experiment: ATG_RARa_TRANS: Attagene TRANS-FACTORIAL HepG2 Assay for human Retinoic Acid Receptor alpha (RARa) (AID 2283005; active = hit-call score of the fitted dose curve at least 0.9, where 1 is the maximum;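 as to AC50: potency for increased reporter signal meaning RARa activation over DMSO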)
Sequence of Retinoic acid receptor alpha (Homo sapiens) (P10276 whole entry, looked up, the tested form may be a part): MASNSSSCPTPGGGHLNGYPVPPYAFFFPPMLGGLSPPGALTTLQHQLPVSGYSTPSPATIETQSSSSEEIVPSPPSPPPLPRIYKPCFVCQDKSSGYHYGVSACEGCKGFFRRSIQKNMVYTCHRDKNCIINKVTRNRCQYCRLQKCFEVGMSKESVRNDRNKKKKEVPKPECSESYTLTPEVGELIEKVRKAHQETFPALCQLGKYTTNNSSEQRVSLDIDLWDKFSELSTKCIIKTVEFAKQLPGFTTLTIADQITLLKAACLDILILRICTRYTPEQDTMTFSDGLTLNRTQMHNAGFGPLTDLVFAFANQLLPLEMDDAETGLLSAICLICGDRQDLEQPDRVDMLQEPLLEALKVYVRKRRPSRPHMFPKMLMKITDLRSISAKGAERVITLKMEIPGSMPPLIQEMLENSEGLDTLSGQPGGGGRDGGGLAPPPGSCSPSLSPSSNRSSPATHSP
Summary of the method: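 HepG2 transiently transfected with multiplex GAL4-UAS reporter units including a human RARa–GAL4 chimera; 24 h compound exposure. Reporter mRNA quantified by RT-PCR, 6-FAM labeling and capillary electrophoresis; gain of signal versus DMSO.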

[20] = target: human Retinoic Acid Receptor gamma (RARg), RARG (gene 5916) (UniProt P13631); experiment: ATG_RARg_TRANS: Attagene TRANS-FACTORIAL HepG2 Assay for human Retinoic Acid Receptor gamma (RARg) (AID 2283009; active = hit-call score of the fitted dose curve at least 0.9, where 1 is the maximum)
Sequence of human Retinoic Acid Receptor gamma (RARg), RARG (gene 5916) (P13631 whole entry, looked up): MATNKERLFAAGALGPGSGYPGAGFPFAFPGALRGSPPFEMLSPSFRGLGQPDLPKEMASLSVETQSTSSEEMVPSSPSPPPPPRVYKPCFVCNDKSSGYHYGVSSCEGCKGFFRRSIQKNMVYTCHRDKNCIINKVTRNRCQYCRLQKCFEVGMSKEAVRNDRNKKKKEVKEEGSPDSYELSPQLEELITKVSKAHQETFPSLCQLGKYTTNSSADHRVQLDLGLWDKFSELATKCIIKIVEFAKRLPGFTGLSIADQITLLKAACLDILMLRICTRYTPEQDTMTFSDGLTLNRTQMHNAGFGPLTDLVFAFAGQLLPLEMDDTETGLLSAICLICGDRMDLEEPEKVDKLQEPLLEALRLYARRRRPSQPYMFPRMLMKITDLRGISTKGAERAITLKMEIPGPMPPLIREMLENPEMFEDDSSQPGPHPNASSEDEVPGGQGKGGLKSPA
Summary of the method: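 Transient transfection of HepG2 with multi-reporter constructs, then 24 h chemical treatment. Total RNA isolated, reverse-transcribed, PCR-amplified, fluorescently labelled and resolved by capillary electrophoresis; activity scored as mRNA induction versus DMSO.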

Measured: AC50

CC(C)(C)c1cc(CCC(=O)NCCCCCCNC(=O)CCc2cc(C(C)(C)C)c(O)c(C(C)(C)C)c2)cc(C(C)(C)C)c1O
active: [15] 0.0823 µM
not listed: [16] | [17] | [18] | [19] | [20]
inactive: all other assays above

Nc1cccnc1N
active: [5] 17.9 µM | [19] 70.8 µM
not listed: [8] | [9] | [10] | [11] | [12] | [13] | [15]
inactive: all other assays above

CC(C)C(=O)OCc1ccccc1
inactive: [1] | [2] | [3] | [4] | [5] | [6] | [7] | [16]

Nc1cc([N+](=O)[O-])cc(Cl)c1O
not listed: [14] | [17] | [18] | [19] | [20]
inactive: all other assays above

C=CC(=O)OCC(F)(F)C(F)(F)C(F)(F)COC(=O)C=C
inactive: [1] | [2] | [3] | [16] | [15] | [20]
active: [4] 15.9 µM | [5] 12.7 µM | [6] 10.9 µM | [7] 78.8 µM | [8] 23.3 µM and 14.6 µM | [9] 30 µM and 48.5 µM | [10] 15.6 µM and 20.5 µM | [11] 9.89 µM and 8.33 µM | [12] 46.5 µM | [13] 8.32 µM and 9.46 µM | [14] 2.69 µM

O=C(O)C(F)(F)C(F)(F)C(F)(F)C(F)(F)C(F)(F)C(F)(F)C(F)F
active: [5] 100 µM | [16] 6.55 µM | [14] 41.8 µM
not listed: [17] | [18] | [19] | [20]
inactive: all other assays above

Cc1cnccn1
not listed: [14] | [16] | [18]
inactive: all other assays above
